Assay outcomes deposited in PubChem BioAssay by Broad Institute.
BL2 CD40 inh: CD40 pathway inhibition in BL2 cells; BL2 NF-kB luciferase reporter, CD40L-induced, 4 h; inhibition, % at 10 µM; 83,000 compounds, 0.94% hits; AID 1053188;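 active = mean inhibition of at least 50% with a set share of replicates also reaching that level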;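 also: 0% = neutral control wells and 100% = IKK inhibitor VII at 50 µM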
* hit, by the source's call; ! = a repeat was not active; [ ] = dose if it differs, or a comment. The sample as a whole holds a higher share of hits than the screen did.

SMILES | BL2 CD40 inh
c1cc(-c2cnn3cc(-c4ccc(OCCN5CCCCC5)cc4)cnc23)ccn1 | 87*[25 µM]
N#C[C@@H]1[C@@H](c2ccccc2C2=CCCC2)[C@@H](CO)N1C(=O)NC1CCCC1 | 11
Cc1ccsc1C(=O)OCC(=O)c1cc(C)n(C)c1C | 62*
c1ccc2c(N3CCCC3)nc(-c3ccncc3)nc2c1 | 19
CCOc1ccc(CCNC(=O)C2CC(=O)N(Cc3ccc(C)cc3)C2)cc1OCC (centres undefined) | -11
C[C@H](CO)N1C[C@H](C)[C@H](CN(C)C(=O)Nc2cccc(C(F)(F)F)c2)OCc2ccccc2-c2c(n(C)c3ccccc23)C1=O | 37[25 µM]
COc1cc(C=NOC(=O)Nc2ccccc2)cc(OC)c1OC | -26
COc1ccc(CN2CC3(CN(S(=O)(=O)c4ccc(C)cc4)C3)c3c([nH]c4cc(OC)ccc34)[C@H]2CO)cc1 | 55*[25 µM]
COc1cccc(C#Cc2ccc([C@@H]3[C@H](C#N)N(C(=O)C4CC4)[C@H]3CO)cc2)c1 | -18
C[C@H]1CN([C@@H](C)CO)C(=O)c2c(c3ccccc3n2C)-c2ccccc2CO[C@H]1CN(C)S(=O)(=O)c1ccc(F)cc1 | 11
COc1ccccc1C(=O)Nc1nc(-c2ccc3c(c2)OCCO3)cs1 | 50*
C[C@H]1CN(C)C(=O)c2ccccc2O[C@@H]1CN(C)C | -30
O=C(NC(=S)/C(=C1\CCCCCN1)[N+](=O)[O-])c1ccccc1 | 72*
O=C(NCCc1ccccc1)[C@H]1[C@H](CO)[C@H]2Cn3c(cccc3=O)[C@@H]1N2C(=O)C1CC1 | -8[25 µM]
CC(=O)N1CCC(N(CCN2CCOCC2)C(=O)Nc2ccc(Cl)c(Cl)c2)CC1 | -1
COc1ccc(-c2ccc3c(c2)[C@@H]2[C@@H](CCN2C(=O)C2CC2)[C@@H](CO)N3C)cc1 | -18
Cc1ccc(S(=O)(=O)CCC(=O)NCCC2=CCCCC2)cc1 | 48*
C[C@@H]1CN([C@H](C)CO)C(=O)c2ccccc2-c2ccccc2CO[C@H]1CN(C)S(=O)(=O)c1ccc(C#N)cc1 | 6
C[C@@H]1CN([C@H](C)CO)C(=O)c2ccccc2-c2ccccc2CO[C@@H]1CN(C)C(=O)CCN(C)C | -4
O=C(Nc1ccc(C(F)(F)F)cc1)N1C[C@@H]2N[C@H](C1)C2c1ccc(-c2ccccc2)cc1 (some centres undefined) | 70*!
Cc1ccc2nc(N(CCN3CCOCC3)C(=O)CCS(=O)(=O)c3ccccc3)sc2c1 | -33
C[C@@H]1CN([C@H](C)CO)C(=O)c2c(c3ccccc3n2C)-c2ccccc2CO[C@@H]1CN(C)S(=O)(=O)c1cccc(C#N)c1 | -3
O=C(COC(=O)c1ccccc1C(=O)c1ccc(Cl)c([N+](=O)[O-])c1)NC1CC1 | 98*
Cn1ncc(Br)c1C(=O)O | 1
CCCN(C)C[C@@H]1OCc2cnnn2CCCC(=O)N([C@@H](C)CO)C[C@H]1C | -2[25 µM]
SMILES | BL2 CD40 inh
C[C@H]1CN([C@@H](C)CO)C(=O)CCCn2cc(nn2)CO[C@H]1CN(C)Cc1ccncc1 | 0
Cc1ccccc1NC(=O)C[C@H]1CC[C@H]2[C@@H](COc3ccc(NC(=O)NC(C)C)cc3C(=O)N2C)O1 | 0[25 µM]
Cc1ccc(S(=O)(=O)N[C@H]2CC[C@H](CCNC(=O)C3CCCCC3)O[C@H]2CO)cc1 | -3
Cc1ccc(C(=O)Nc2nc(-c3ccco3)c(-c3ccco3)s2)o1 | -1
COc1ccc2c3c(n(C)c2c1)[C@H](CO)N(C(=O)CN(C)C)CC31CN(Cc2nccs2)C1 | -8[25 µM]
OCCNCCCCOc1ccc(F)cc1 | 5
O=C(COC(=O)Cc1ccsc1)Nc1ccc(Cl)cc1F | 3
C[C@H]1CCCCO[C@H](CN(C)C(=O)C2CCCCC2)[C@@H](C)CN([C@@H](C)CO)C(=O)c2cc(NS(=O)(=O)c3ccccc3)ccc2O1 | 14[25 µM]
CC=Cc1ccc2n(c1=O)C[C@H]1[C@H](CO)[C@@H](C(=O)NC3CCC3)N(C(=O)C3CCC3)[C@@H]21 (mixture of isomers) | 7
CC(=O)N1[C@@H]2c3ccc(C4=CCCCC4)c(=O)n3C[C@@H]2[C@@H](CO)[C@@H]1C(=O)Nc1ccccc1 | 4[25 µM]
C[C@@H](NC(=O)/C(C#N)=C\c1ccc(O)c(O)c1)c1ccccc1 | -6[25 µM]
COc1ccc(S(=O)(=O)N(C)C[C@@H]2Oc3ccc(NC(=O)CCN4CCOCC4)cc3CC(=O)N([C@@H](C)CO)C[C@H]2C)cc1 | -6[25 µM]
O=C(c1ccc(F)cc1)N1C[C@@H]2N[C@H](C1)C2c1ccc(-c2ccccc2F)cc1 (some centres undefined) | 4[25 µM]
CCCCC(=O)Nc1ccc(Cl)cc1F | -11
CC(=O)OC1C(=O)C2(C)C(O)CC3OCC3(OC(C)=O)C2C(OC(=O)c2ccccc2)C2(O)CC(OC(=O)C(O)C(NC(=O)c3ccccc3)c3ccccc3)C(C)=C1C2(C)C (centres undefined) | 4[25 µM]
COC(=O)C[C@@H]1C[C@@H]2c3cc(NS(C)(=O)=O)ccc3O[C@@H]2[C@@H](CO)O1 | 6[25 µM]
CC(/C=C1\SC(=O)N(CCCC(=O)O)C1=O)=C\c1ccccc1 | 48*
CO[C@H]1CN(C)C(=O)c2ccc(NS(=O)(=O)c3c(C)noc3C)cc2OC[C@H](C)NC[C@@H]1C | -4[25 µM]
Cc1nc(-c2ccc3c(c2)OCCO3)cs1 | -73
CC(C)CN(C(=O)COC(=O)c1cnc(Cl)c(Cl)c1)c1c(N)n(Cc2ccccc2)c(=O)[nH]c1=O | 41
CCCNC(=O)C[C@H]1C[C@@H]2c3cc(NC(=O)COC)ccc3O[C@@H]2[C@H](CO)O1 | 5[25 µM]
C/C=C/c1ccccc1[C@H]1[C@@H](C#N)N(C(=O)c2cccnc2)[C@@H]1CO | -1[25 µM]
COc1cccc(NC(=O)N(C)C[C@@H]2Oc3ncc(/C=C/c4ccccc4)cc3C(=O)N([C@@H](C)CO)C[C@H]2C)c1 | 11[25 µM]
COc1ccc(NC(=O)N2C[C@H]3[C@@H](c4ccccc42)[C@H](CO)N3C(=O)C2CCCCC2)cc1 | -6
CCCCn1c(=N)n(CC(=O)O)c2ccccc21 | 6
SMILES | BL2 CD40 inh
CN(C)C(=O)c1ccc(-c2ccc3c(c2)[C@H]2[C@H](CCN2C(=O)c2ccccn2)[C@H](CO)N3C)cc1 | -21[25 µM]
COc1ccccc1N1CCN(c2ccc(-c3ccccc3)nn2)CC1 | 53*
Cn1cnc([N+](=O)[O-])c1Oc1ccccc1 | 12
O=C(/C=C/c1ccc2c(c1)OCO2)c1ccccn1 | -87
C(=NN1CCCCCC1)c1ccc2ccccc2n1 | 77*
CC(=O)NCCc1ccc(O)cc1 | 3
C/C=C/c1ccccc1[C@H]1[C@@H](C#N)N(c2nc(CC)cs2)[C@H]1CO | -10[25 µM]
CNC[C@H]1Oc2ccc(NC(=O)NC(C)C)cc2CC(=O)N(C)C[C@H]1C | 0
CC(=O)N(C)C[C@H]1Oc2c(cccc2N(C)C)C(=O)N(C)C[C@H]1C | -1
N#C[C@@H]1[C@@H](c2ccc(C#CC3CCCC3)cc2)[C@H](CO)N1C(=O)Nc1ccc(F)cc1 | 21
CSC1SCC2C(=O)N(C)C(C(C)C)C(=O)OCC(NC(=O)c3cnc4ccccc4n3)C(=O)NC(C)C(=O)N(C)C1C(=O)N(C)C(C(C)C)C(=O)OCC(NC(=O)c1cnc3ccccc3n1)C(=O)NC(C)C(=O)N2C (centres undefined) | 92*
Cc1nnc(N2CCOCC2)c2nn(-c3ccccc3)c(C)c12 | 4
O=C(C1CC1)N1C[C@@H]2N[C@H](C1)C2c1ccc(-c2ccccc2F)cc1 (some centres undefined) | 83*!
N#C[C@H]1[C@H](c2ccc(C#Cc3ccccc3F)cc2)[C@@H](CO)N1C(=O)C1CCCCC1 | 62*
CC(C)(C)S(=O)N1Cc2cc(C(=O)NCc3ccc4c(c3)OCO4)nc(-c3cccc(-c4cccc(F)c4)c3)c2[C@@H]1CCO (some centres undefined) | 6[25 µM]
CN1c2ccc(-c3cccc(F)c3)cc2[C@H]2[C@H](CCN2C(=O)C2CCCC2)[C@H]1CO | 54*
O=C(C1CCOCC1)N1CC(=O)N2[C@@H](CO)[C@H](c3ccc(C#CC4CCCC4)cc3)[C@@H]2C1 | -9
COCC(=O)N(C[C@@H]1[C@@H](c2ccccc2)[C@@H](CO)N1C(=O)NC(C)C)C(C)C | 0[25 µM]
COCC(=O)N1CCC2(CC1)CN(C(=O)c1ccccn1)[C@H](CO)c1c2c2ccc(OC)cc2n1C | -6[25 µM]
CCCCC[C@H](O)/C=C/[C@@H]1[C@@H](C/C=C\CCCC(=O)OC)[C@@H](O)C[C@H]1O | 45*
CCCCC#Cc1nc(NC)c2ncn(C3OC(CO)C(O)C3O)c2n1 (centres undefined) | -4[25 µM]
